Most compounds without a hit are left out; they make up all but 7.3% or so of the library.
KinaseGlo FLuc = Kinase-Glo luciferase inhibition (counter-screen) | Kinase-Glo luciferase, ATP luminescence, 8 min | Q27757 | Potency, µM (doses to about 38.3 µM), actives largely listed as inhibitors | hit rate 0.28% among 200,000; also: nearly all actives have a fitted effect of over 60% in size
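Inhibition of Kinase-Glo luciferase light generation was assessed at 10 uM ATP in pH 7.2 imidazole buffer, with luminescence measured after eight minutes at ambient temperature.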
NPC1 promoter act = NPC1 promoter activation; Huh7 NPC1 promoter luciferase reporter, 24 h; hit rate 2.4% among 320,000; AID 485313; Potency, µM (titrated, usually from 9.22 µM), hits mostly activators; also: nearly all actives have a fitted effect of over 60% in size
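Stably transfected Huh7 (NPC1 promoter→luciferase), 1500 cells/well in Opti-MEM + 10% FBS, 2 h settle, then compound 24 h at 37 °C. Luminescence after 10 min with Amplite reagent.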
SMN2 splice up = increases expression of the SMN2 splice variant; HEK293 SMN2-luciferase splicing reporter, luminescence, 30-36 h; hit rate 2.8% among 210,000; Potency, µM (series often up to 46.1 µM), hits mostly activators; AID 1458; also: nearly all actives have a fitted effect of over 55% in size
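HEK293 cells carry an SMN2 minigene-luciferase reporter in which exon 7 inclusion puts luciferase in frame. Cells were seeded at 2000 cells/well, attached for 10-12 hours, then exposed to compounds for 30-36 hours at 37C before ONE-Glo luminescence.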
FLuc counter = inhibits or activates purified firefly luciferase, miR-21 counter-screen. purified FLuc, Km substrates, luminescence inhibition. Potency, µM (doses to about 57.5 µM), actives largely listed as inhibitors. AID 588342. P08659. hit rate 6.9% among 360,000; also: nearly all actives have a fitted effect of over 55% in size
Target sequence (P08659 whole entry, looked up): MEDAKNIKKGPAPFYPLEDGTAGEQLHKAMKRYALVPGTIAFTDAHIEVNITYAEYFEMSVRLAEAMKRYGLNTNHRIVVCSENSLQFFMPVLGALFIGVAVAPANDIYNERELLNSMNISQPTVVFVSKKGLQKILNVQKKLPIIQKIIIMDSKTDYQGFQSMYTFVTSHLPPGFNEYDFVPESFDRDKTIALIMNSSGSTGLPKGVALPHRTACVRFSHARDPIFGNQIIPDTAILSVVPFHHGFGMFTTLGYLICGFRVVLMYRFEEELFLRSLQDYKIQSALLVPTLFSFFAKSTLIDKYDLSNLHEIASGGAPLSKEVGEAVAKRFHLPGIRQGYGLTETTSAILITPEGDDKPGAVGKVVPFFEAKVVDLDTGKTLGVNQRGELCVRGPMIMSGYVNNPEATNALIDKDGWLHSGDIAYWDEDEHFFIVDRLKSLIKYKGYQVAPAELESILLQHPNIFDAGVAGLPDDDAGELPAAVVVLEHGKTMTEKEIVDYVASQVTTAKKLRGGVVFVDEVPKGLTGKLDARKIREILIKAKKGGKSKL
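Biochemical qHTS of compounds, final roughly 60 µM downward over six points, against 10 nM purified firefly luciferase using Km concentrations of substrates (10 uM D-luciferin, 10 uM ATP) in Tris acetate pH 7.5 buffer; luminescence output.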
Rab9 prom act = Rab9 promoter activation; AID 485297; Potency, µM (doses to about 9.22 µM), most hits filed as activators; Huh7 Rab9 promoter-luciferase reporter, luminescence, 24 h; hit rate 2.8% among 320,000; also: nearly all actives have a fitted effect of over 60% in size
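Using Huh7 cells stably transfected with Rab9 promoter–luciferase, compounds were incubated 24 h at 37 °C, 5% CO2; luciferase luminescence was read 10 min after reagent addition.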
ELG1 genotox = induces genotoxicity in HEK293T cells with luciferase-tagged ELG1 | HEK293T ELG1-luciferase reporter, luminescence, 16 h | Potency, µM (series often up to 46 µM), hits mostly activators | hit rate 1.3% among 330,000; also: nearly all actives have a fitted effect of over 60% in size
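Quantitative HTS format in 1536-well plates. HEK293T ELG1-luciferase reporter cells receive test compound and are incubated 16 hr at 37 °C, 5% CO2; ONE-Glo added, 30 min room temperature, then luminescence read.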
Hits are given with their value; - = inactive; ? = inconclusive; . = no result given; [ ] = another dose, or the depositor's remark. Calls follow the shape of the dose curve; as a rule, active = well fitted curve in the direction sought with a large enough effect; inconclusive = small, poorly fitted or top-dose-only effect, or another doubt; inactive = no such curve, though single readings can be large; an effect the other way counts as inactive or inconclusive.

SMILES	KinaseGlo FLuc	NPC1 promoter act	SMN2 splice up	FLuc counter	Rab9 prom act	ELG1 genotox
O=C(NC1CCCC1)c1ccc2c(=O)n(Cc3ccccc3)c(SCc3cccc([N+](=O)[O-])c3)nc2c1	.	.	.	-	.	.
Cc1ccc(C(=O)Nc2ccn(Cc3ccc(F)cc3)n2)o1	.	?	.	15µM	?	-
COc1ccc(/C=C2\COc3ccccc3C2=O)cc1OC	-	-	-	13.5µM	-	-
Cc1cc2ncn(/N=C/c3ccc(-c4ccccc4)o3)c2cc1C	-	-	-	24µM	-	-
COc1ccc(OC)c(NC(=O)c2cc3c(s2)-c2ccccc2SC3)c1	.	.	-	-	.	.
CCCCSc1nnc2c(n1)OC(c1ccc(Br)s1)N(C(C)=O)c1ccccc1-2 (stereo not given)	.	.	-	-	.	.
CCOC(=O)c1c(O)[nH]c(=O)c(CC)c1C	-[7.66 µM]	.	-[9.22 µM]	.	.	.
CC(=O)c1ccc(NC(=O)c2cn(-c3ccccc3)nc2-c2ccc(Br)cc2)cc1	.	.	-	-	.	.
CCN(CC)S(=O)(=O)c1ccc(C(=O)NNC2=NS(=O)(=O)c3ccccc32)cc1	.	-	.	-	-	-
Oc1ccccc1N=Cc1sc2ccccc2c1Cl	-	-	-	2.1µM	-	-
Cc1ccc(-c2nc3ccccc3c(=O)o2)cc1	.	?	.	4.3µM	3.2µM	?
Cc1nn(-c2ccccc2)c(C)c1/C=N/NC(=O)c1cnccn1	.	-	.	?	-	-
CC(C)(C)c1cc2nc(N)nc(N)n2n1	.	-	.	-	-	-
Cc1c(C(=O)NC(=S)NCC(C)C)oc2ccccc12	-	2.8µM	13µM	3µM	?	?
C/C(=N\NC(=O)c1cccc(O)c1)c1cccc(NC(=O)c2ccc(F)cc2)c1	.	?	.	1.9µM	-	-
CCn1c(C)nc2cc(C(=O)N/N=C/c3ccccc3)ccc21	-	3.2µM	18µM	21µM	3.5µM	9.2µM
COc1ccc(CCNC(=O)c2ccc3c(c2)N(Cc2c(F)cccc2Cl)C(=O)CS3)cc1OC	.	.	.	-	.	.
CCCCNc1c(-c2cccc(-c3ccc(OC)cc3)c2)nc2cc(C)ccn12	.	.	.	.	.	-
CCc1ccc(OCC(=O)N/N=C/c2ccc(OS(=O)(=O)c3ccc(C)cc3)c(OC)c2)cc1	-	-	-	5.36µM	-	-
CC1CCc2c(sc(NC(=O)c3ccc(Cn4cc([N+](=O)[O-])cn4)o3)c2C#N)C1 (stereo not given)	-	-	-	13µM	-	-
O=C(Nc1ccc(O)cc1)c1ccc2c(c1)C(=O)N(Cc1ccco1)C2=O	-	-	-	-	-	-
S=C(Nc1ccc2c(c1)OCO2)N1CCN(Cc2ccco2)CC1	-	?	.	1.3µM	?	-
Cc1ccc(N(CC(=O)Nc2ccc3c(c2)OCCO3)S(C)(=O)=O)cc1	-	?	.	19µM	?	-
CCOC(=O)NNc1nncc2ccccc12	-	-	-	-	-	-
CCC(C)c1ccc2oc(-c3ccc(NC(=O)c4ncn[nH]4)cc3)nc2c1 (stereo not given)	-	-	-	2.7µM	-	?
SMILES	KinaseGlo FLuc	NPC1 promoter act	SMN2 splice up	FLuc counter	Rab9 prom act	ELG1 genotox
Cc1ccc(-c2nnn3c2nc(NCc2ccc4c(c2)OCO4)c2ccccc23)cc1	.	.	-	-	.	.
Cc1ccsc1/C=N\NC(=O)Cn1nnc2ccccc21	-	-	-	-	-	-
Cc1cccc(/C=N/NC(=O)c2cccc(Cl)c2)n1	.	-	.	?	-	-
COc1ccc(-c2nc(-c3ccccc3)c(-c3ccc(F)cc3)[nH]2)c(OC)c1C	.	.	-	-	.	.
CNc1ncc(C(=O)c2ccc(Cl)c(Cl)c2)s1	-	3.5µM	-	?	?	?
O=C(c1cc(-c2ccc(Cl)cc2)on1)N1CCCCCC1	.	0.794µM	.	1.9µM	1.12µM	4.61µM
Cc1ccccc1Nc1c(-c2ccc(N3CCOCC3)cc2)nc2ccccn12	.	.	11µM	0.24µM	.	.
COc1cc(/C=C/c2nc3ccccc3c(=O)[nH]2)ccc1OC(F)F	.	5.01µM	.	?	?	-

Assay outcomes (PubChem)
